Assay outcomes as filed in PubChem.
Shiga toxin inh: A qHTS for Small Molecule Inhibitors of Shiga Toxin; inhibition, % at 38.7 µM; AID 2315, 2010; 9.2% of 290,000 active; Vero cells, Shiga toxin protein synthesis inhibition reporter; in the data active = inhibition mostly above about 28%, no sharp cut-off; inactive = mostly below about 43%
CHX counter: Cycloheximide Counterscreen for Small Molecule Inhibitors of Shiga Toxin; cell reporter, cycloheximide protein synthesis inhibition counterscreen; max response, %; 12% of 300,000 active; in the data active = max response mostly above about 13%, no sharp cut-off; inactive = mostly below about 14%; note: read at 38.3 µM for the half of the compounds with a filed dose
AMA1-RON2 inh: qHTS for Inhibitors of AMA1-RON; Towards Development of Antimalarial Drug Lead: Primary Screen. Potency, µM (top dose mostly 58.2 µM), hits mostly inhibitors. 0.2% of 360,000 active. AID 720542, 2013. AlphaScreen AMA1-biotinylated RON2 peptide binding. Plasmodium falciparum AMA1 (3D7) - RON2 peptide interaction; active = well fitted inhibition curve with a large enough effect; inconclusive = small, poorly fitted or top-dose-only effect; inactive = no such curve, though single readings can be large or run the other way; note: nearly all actives have a fitted effect of over 45% in size
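AMA1 (3D7) with his tag at 25 nM final met compounds first, then biotinylated RON2 peptide at 25 nM; detection used donor plus acceptor beads, 10 µg/mL apiece, read by AlphaScreen after 30 min at room temperature.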
Marburg entry inh: qHTS for inhibitors of binding or entry into cells for Marburg Virus. Marburg virus pseudotyped entry inhibition, cell reporter. Potency, µM (doses to about 37.8 µM), actives largely listed as inhibitors. 1.8% of 300,000 active; calls by dose curve; tested in HEK293 cells
LASV entry inh: qHTS for Inhibitors of binding or entry into cells for Lassa Virus; Lassa virus pseudotype entry inhibition, cell reporter; Potency, µM (doses to about 37.9 µM), most hits filed as inhibitors; 1.2% of 300,000 active; calls by dose curve; tested in HEK293 cells; note: nearly all actives have a fitted effect of over 50% in size
Hits are given with their value; i = inactive; ? = inconclusive; nt = no result given; + = active, no number; [ ] = another dose, or the depositor's remark. The entries come from a sample that favours hits as a whole.

SMILES	Shiga toxin inh	CHX counter	AMA1-RON2 inh	Marburg entry inh	LASV entry inh
COc1ccccc1-c1noc(-c2ccccc2C(=O)NCc2ccco2)n1	i	14	i	?	i
O=C(CN1CCN(S(=O)(=O)c2ccc(F)cc2)CC1)Nc1ccc(Cl)c(C(F)(F)F)c1	i	i	i	?	11µM
O=C(O)c1ccc(Oc2ccc(C(F)(F)F)cn2)cc1	i	15.1	i	?	i
CC(=O)C1=CCC(c2ccc(Cl)cc2)N(S(=O)(=O)c2ccccc2)C1 (stereo not given)	nt	nt	i	nt	nt
O=C(Nc1ccc(Nc2ccccc2)cc1)c1ccc(Br)o1	61	27	?	?	i
CC(C)(C)SCCNC(=O)c1ccc(CN2CCc3ccccc3C2)cc1	53.5	44.0	i	i	i
O=[N+]([O-])c1ccc(-n2nnnc2-c2ccccc2)c([N+](=O)[O-])c1	i	i	i	14.6µM	?
Cn1c(N=Nc2ccc(N3CCOCC3)cc2)[n+](C)c2ccccc21	94	48	?	i	i
COc1ccc(Cl)cc1NC(=O)CN(C)Cc1cccs1	i	i	i	?	i
Cc1cc(C)n(-c2nc3ccccc3c(=O)n2OCc2ccc(F)cc2)n1	i	18.5	i	i	i
Cc1ccccc1CSCC(=O)NCCSc1ccccn1	i	22	i	i	nt
CC1CCCC(C)N1CCOc1cc(N)ccc1C#N (stereo not given)	nt	nt	i	i	i
CCc1nnc(NC(=O)Cc2ccc(OCc3c(C)noc3C)cc2)s1	i	i	i	?	i
COc1ccc(C(C)(C)C)cc1NC(=O)COC(=O)CSCc1c(C)noc1C	nt	nt	i	i	i
Cc1ccc(OCCOc2cccc(C=C3C(=O)NC(=O)NC3=O)c2)cc1	93	62	i	nt	nt
CCCn1c(-c2cccs2)nc2nc3ccccc3nc21	i	i	i	?	i
Cc1ccc(OCc2nnc(N)s2)cc1C	59	21	i	i	?
CC(C)(C)c1ccc(C(=O)Nc2ccc(NC(=O)c3ccc(Cl)c(Cl)c3)cc2)cc1	nt	nt	nt	nt	i
Cc1ccc(CN2CCCn3nc(C(=O)NCCc4cccc(C)c4)cc3C2=O)cc1	nt	nt	nt	nt	i
O=c1cc(-c2c(F)c(F)c(F)c(F)c2F)oc2ccccc12	i	i	i	18µM	?
O=C(Nc1cccc(-c2csc(Nc3ccc(Cl)cc3)n2)c1)c1cc([N+](=O)[O-])cc(C(F)(F)F)c1	i	i	i	nt	nt
NS(=O)(=O)c1ccc(NC(=O)Nc2ccccc2)cc1	i	i	i	i	?
CCc1noc(C)c1C(=O)Nc1nc2ccc(F)cc2s1	nt	nt	i	?	i
COc1cccc(Nc2nc3ccccc3n2C(C)C)c1	i	i	i	i	i
Cc1ccccc1CN1C(=O)CSCC1(C)C(=O)Nc1ccc2c(c1)OCCO2 (stereo not given)	nt	nt	i	nt	nt
SMILES	Shiga toxin inh	CHX counter	AMA1-RON2 inh	Marburg entry inh	LASV entry inh
CCCCNC(=O)c1nc(C2CCN(S(=O)(=O)c3c(OC)cccc3OC)CC2)oc1-c1ccccc1	nt	nt	i	nt	nt
O=C(CCCOc1ccccc1)N1CCN(C(=O)c2ccco2)CC1	87.5	21.1	i	?	i
CCC(NC(=O)C1CCCC1)c1ccccc1 (stereo not given)	nt	nt	i	i	i
CN(C)c1ccc(S(=O)(=O)N2CCCCC2)cc1NC(=O)CN1C(=O)NC2(CCCC2)C1=O	nt	nt	i	i	i
O=C(Nc1cccc(F)c1)C1CCN(C(=O)NCc2ccccc2)CC1	i	i	i	i	i
O=[N+]([O-])c1cccc(/C=N/Nc2ccccn2)c1	65.2	i	i	nt	nt
COc1ccc(NC(=S)Nc2cccc3cnccc23)cc1	i	i	i	i	i
O=C(OCC(=O)N1CCc2ccccc21)c1c2c(nc3ccccc13)CCCCC2	+	20	i	?	?
Oc1ccccc1CN1CCCN(Cc2ccccc2O)C1	i	i	i	1.46µM	7.3µM
Cc1cc(NC(=O)c2nn(C)c(C)c2Br)no1	80.9	44.7	i	nt	nt
Cc1ccc(C(=O)N/C(=C/c2ccc(-c3ccc([N+](=O)[O-])cc3)o2)C(=O)NCCCN(C)C)cc1	nt	nt	i	4µM	?
O=c1cc(CSc2nc(NCc3ccc(Cl)cc3)c3ccccc3n2)nc2ccc(Cl)cn12	nt	nt	i	i	?
CCS(=O)(=O)Nc1ccc(C2=NN(C(=O)c3ccco3)C(c3ccc(C)cc3)C2)cc1 (stereo not given)	i	i	i	?	16.4µM
Cc1nc(NC(=O)CN2CCN(c3ccccc3F)CC2)sc1C(=O)N(C)C	i	i	i	nt	nt
CCOC(=O)c1sc(NC(=O)Cc2ccccc2OC)nc1C	i	i	i	nt	nt
COc1ccccc1-c1nnc(SCC(=O)Nc2ccccc2F)o1	nt	nt	nt	?	i
Cc1ccc(C(=O)OCC(=O)N2CCCC2)cc1	47	43	i	?	i
Cc1cccc(NC(=O)Nc2nnc([C@H]3C[C@H](O)[C@@H](CO)O3)s2)c1	nt	nt	i	nt	nt
NS(=O)(=O)c1ccc(CCNC(=O)Cn2c(-c3cccs3)cc3ccccc32)cc1	nt	nt	nt	nt	i
Brc1ccc(-c2csc(-c3c[nH]c4ccccc34)n2)cc1	86	34	i	?	i
C=C1CN2C(=NC(c3ccccc3)C(C(=O)OC)=C2C)O1 (stereo not given)	nt	nt	nt	i	nt
CCN1C/C(=C/c2cccc([N+](=O)[O-])c2)C(=O)/C(=C/c2cccc([N+](=O)[O-])c2)C1	i	i	i	15µM	2.8µM
Cc1noc(C(=O)Nc2cccc(Cl)c2)c1Cl	60	33	i	nt	nt
Cc1onc(-c2ccccc2)c1C(=O)Nc1ccc(S(=O)(=O)N2CCCC2)cc1	i	19	i	?	?
CNC(=O)COC(=O)c1ccccc1NC(=O)c1ccco1	i	i	i	nt	nt
SMILES	Shiga toxin inh	CHX counter	AMA1-RON2 inh	Marburg entry inh	LASV entry inh
C=CCN(c1ccc(C(=O)NC(C)C)cc1)S(C)(=O)=O	i	i	i	i	i
COc1cc(/C=C2\Oc3cc(O)ccc3C2=O)ccc1O	70	51	i	nt	nt
Nc1sc(-c2ccccc2)cc1C(=O)NCCc1ccc(Cl)cc1	nt	nt	i	nt	nt
O=C(CSc1ccccc1)NCc1ccc(F)cc1	80	40	i	?	?
CCCSc1cc(N2CCCC2)nc(-c2ccccc2)n1	i	i	i	i	i
COc1cc2c(cc1NC(=O)COC(=O)CNC(=O)c1ccccc1)oc1ccccc12	49	32	i	i	i
COc1ccccc1C(=O)Nc1ccc2c(c1)OCCO2	85	41	i	?	?
COc1ccc(CCNC(=O)c2cc3cc(Cl)ccc3nc2N)cc1OC	nt	nt	i	nt	nt
COc1ccc(C(=O)N2CC(=O)Nc3ccc(F)cc3C2c2ccc(F)cc2)c(OC)c1 (stereo not given)	nt	nt	nt	i	i
O=C1C(=Cc2ccc(Cl)cc2)CCc2ccccc21	nt	nt	i	nt	nt
CCCc1cc(=O)[nH]c(SCCc2ccccc2)n1	i	12	i	nt	nt
O=C1c2ccccc2S(=O)(=O)N1CC(O)COc1ccc(Cl)cc1 (stereo not given)	i	i	i	?	i
Cc1cc(NC(=O)c2ccc(S(=O)(=O)N(C)CC3CCCO3)cc2)no1 (stereo not given)	i	i	i	?	i
